Inhibition data for eleven compounds are collected here from ChEMBL document CHEMBL1157539, “Thousands of chemical starting points for antimalarial lead identification” (Nature, 2010).

Common to all, as to type: functional
In experiment [1] the test system is Plasmodium falciparum. The experiment can be described thus: GSK_TCMDC: Inhibition of Plasmodium falciparum 3D7 in whole red blood cells, using parasite LDH activity as an index of growth. Test compounds present at 2uM.
Experiment [2] concerns Plasmodium falciparum. The experiment can be described thus: GSK_TCMDC: Inhibition of Plasmodium falciparum Dd2 in whole red blood cells, using parasite LDH activity as an index of growth. Test compounds present at 2uM.
For another experiment, the system named is HepG2. The experiment can be described thus: GSK_TCMDC: Percent inhibition of human HepG2 cell line. Test compounds present at 10uM.

One may read the Inhibition as the relative decrease from the control value, in per cent. Low readings indicate little suppression, high ones strong suppression. Take `CNC(=O)C1Cc2c([nH]c3cc(Cl)ccc23)C2(CCN(CCc3ccccc3)CC2)N1` (stereo not drawn): the results for the Inhibition in the experiment on Plasmodium falciparum [1], in the experiment with Plasmodium falciparum [2] and with HepG2 were 91%, 3% and 14%, respectively.
The matching figures for `CN1CCN(c2nsc3ccc(-c4ccc(NC(=O)Nc5ccccc5)cc4)cc23)CC1.O=C(O)C(F)(F)F`: 100%, 98% and 38%.
As for `O=C(Nc1ccc(Cn2ncc(N3CCCNCC3)c(Cl)c2=O)cc1)Nc1cc(F)cc(C(F)(F)F)c1.O=C(O)C(F)(F)F`, the Inhibition in the experiment with Plasmodium falciparum [1] came to 100%; with Plasmodium falciparum [2] it was 44%; with HepG2, 35%.
Consider `N#Cc1ccc2c(c1)CN(C1CCC(NC(=O)C3=Cc4cc(Cl)ccc4OC3)CC1)CCC2` (stereo not drawn), for which the Inhibition is on record as 93% in the experiment on Plasmodium falciparum [1], 8% in the experiment with Plasmodium falciparum [2] and 0% in the experiment on HepG2.
`Cc1cc(N[C@@H](C)C(=O)Nc2ccccc2)nc(NCCc2ccc(F)cc2)n1.O=C(O)C(F)(F)F`: the Inhibition turned out to be 100% in the experiment with Plasmodium falciparum [1], 43% in the experiment with Plasmodium falciparum [2] and 33% with HepG2.
Take `COc1cccc(CN2CCCC(CCC(=O)Nc3ccc(C(F)(F)F)cc3)C2)c1O` (stereo not drawn): the Inhibition amounted to 98% with Plasmodium falciparum [1], 97% with Plasmodium falciparum [2] and 15% in the experiment with HepG2.
For `COc1ccc(CCCc2nc(N)nc(N)c2-c2ccc(Cl)cc2)cc1`, the Inhibition is 94% with Plasmodium falciparum [1], 0% in the experiment on Plasmodium falciparum [2] and 65% in the experiment with HepG2.
As for `COC(=O)c1ccc(-c2ccc(C(=O)NCC3CCN(c4nc(N)c5cc(OC)c(OC)cc5n4)CC3)cc2)cc1`, the Inhibition with Plasmodium falciparum [1] turned out to be 98%; in the experiment with Plasmodium falciparum [2], 100%; in the experiment with HepG2, 53%.
Take `Cc1cccc(C(O)CNc2ccnc(Nc3cccc(-c4csc(C)n4)c3)n2)c1` (stereo not drawn): the Inhibition came to 99% in the experiment with Plasmodium falciparum [1], 88% in the experiment on Plasmodium falciparum [2] and 29% in the experiment on HepG2.
For `O=C(CSc1ccccn1)Nc1c(F)cccc1F`, in that order: 88%, 0% and 0%.
On to `O=C(NCCCN1CCC(N2CCCCC2)CC1)c1ccc(N2CCOc3ccccc32)s1`, for which the results for the Inhibition in the experiment with Plasmodium falciparum [1], in the experiment on Plasmodium falciparum [2] and in the experiment on HepG2 were 100%, 12% and 37%, respectively.
